Only a selection was taken, and hits are over-represented in it overall.
MBNL1 CUG block: MBNL1-poly(CUG) RNA binding inhibition; Potency, µM (top dose mostly 57.5 µM), for inactives: top-dose activity change, negative = inhibition, usual class: inhibitors; Q9NR56; TR-FRET MBNL1-His/biotin-(CUG)12 binding, 665/545 ratio; 280,000 tested, 0.036% active; active = well fitted inhibition curve with a large enough effect in the signal ratio, with a control signal flat, not every such curve was filed as active; inconclusive = small, poorly fitted or top-dose-only effect, or effect the other way, or a change in a side signal; inactive = no such curve, though single readings can be large or run the other way; the % refers to the signal ratio; also: % is scaled to controls: 0 for no effect and ±100 for the full control effect
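Ratiometric TR-FRET (665 over 545 nm, excitation 340 nm) tracks disruption of MBNL1-His/biotin-(CUG)12 complex after 60 min at room temperature, with compounds at 92 nM to 58 uM final.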
Tb PFK inh-1: inhibitors of T. brucei phosphofructokinase; T. brucei PFK, ADP-Glo luminescence; AID 485367; 330,000 tested, 0.17% active; Potency, µM (doses to about 57.5 µM), for inactives: at the highest dose activity, negative = inhibition, usual class: inhibitors;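 also: 0% = uninhibited 1x PFK enzyme wells and -100% = no-enzyme wells; nearly all actives have a fitted effect of over 60% in size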
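In TEA buffer at pH 8.0 with 5 mM MgCl2, enzyme (1.25 nM) converted F6P (0.5 mM) and ATP (0.1 mM) for 45 min at room temperature. ADP product was read by luciferase luminescence.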
NPSR antagonist: antagonists of human neuropeptide S receptor cAMP signaling; Q6W5P4; Potency, µM (titrated, usually from 38.3 µM), for the others: top-dose activity change, negative = inhibition, actives largely listed as inhibitors; 220,000 tested, 1% active; CHO-NPSR cells, cAMP TR-FRET, antagonist mode; AID 1461; also: % is scaled to controls: 0 for no effect and ±100 for the full control effect; nearly all actives have a fitted effect of over 50% in size
Target sequence (Q6W5P4 whole entry, looked up): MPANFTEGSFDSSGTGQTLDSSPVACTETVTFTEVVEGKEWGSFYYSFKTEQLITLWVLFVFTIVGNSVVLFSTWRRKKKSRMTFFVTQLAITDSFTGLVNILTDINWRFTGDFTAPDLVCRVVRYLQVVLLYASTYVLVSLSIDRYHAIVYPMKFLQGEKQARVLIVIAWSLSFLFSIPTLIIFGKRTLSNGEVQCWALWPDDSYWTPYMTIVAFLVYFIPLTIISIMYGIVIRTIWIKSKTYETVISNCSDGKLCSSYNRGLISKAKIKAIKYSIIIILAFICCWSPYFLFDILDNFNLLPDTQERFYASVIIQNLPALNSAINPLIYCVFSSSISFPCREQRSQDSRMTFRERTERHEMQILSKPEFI
GoLoco inh red: inhibitors of human Gai1-RGS12 GoLoco interaction (red fluorophore). Potency, µM (top dose mostly 61.6 µM), for the others: at the highest dose activity, negative = inhibition, actives largely listed as inhibitors. Gai1:RGS12 GoLoco peptide FP, rhodamine, 10 min. AID 880. 230,000 tested, 0.44% active; active = well fitted inhibition curve with a large enough effect, not every such curve was filed as active; inactive = no such curve, though single readings can be large or run the other way; also: % is scaled to controls: 0 for no effect and ±100 for the full control effect; nearly all actives have a fitted effect of over 30% in size
Target sequence (P63096 whole entry, looked up): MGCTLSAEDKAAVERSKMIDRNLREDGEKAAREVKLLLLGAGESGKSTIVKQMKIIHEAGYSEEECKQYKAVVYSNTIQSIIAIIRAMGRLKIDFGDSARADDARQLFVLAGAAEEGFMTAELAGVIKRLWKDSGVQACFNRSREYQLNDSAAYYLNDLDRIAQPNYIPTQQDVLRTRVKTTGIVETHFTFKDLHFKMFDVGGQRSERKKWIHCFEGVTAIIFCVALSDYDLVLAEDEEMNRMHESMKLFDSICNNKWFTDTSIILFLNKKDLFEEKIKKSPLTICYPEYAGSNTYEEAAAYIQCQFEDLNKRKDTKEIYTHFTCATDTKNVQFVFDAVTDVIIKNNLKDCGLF
IMPase Li cell: cell-permeable IMPase inhibitors with lithium potentiation; 210,000 tested, 0.35% active; CHO-M1 cells, IP1 TR-FRET (IP-One), carbachol + lithium; AID 1457; Potency, µM (titrated, usually from 59.4 µM), for the others: at the top dose activity, negative = IMPase inhibition, usual class: inhibitors;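 also: IP1 builds up when IMPase is blocked and the TR-FRET signal falls; plate controls were basal vehicle for no effect and high inhibitor control for full effect; nearly all actives have a fitted effect of over 50% in size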
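Lithium-sensitised IP1 accumulation assay; M1-expressing CHO cells treated 30 min at 37C with compound. Competitive antibody detection by time-resolved FRET followed a 10 min room-temperature lysis step.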
Tb PFK KinaseGlo: orthogonal confirmation of T. brucei phosphofructokinase inhibitors; Potency, µM (top dose mostly 57.5 µM), without a hit: at the top dose inhibition; Tb PFK enzyme, ATP depletion, Kinase-Glo Plus luminescence; shares compounds with Tb PFK inh-1; 1,100 tested, 47% active; AID 504636; calls by dose curve; also: nearly all actives have a fitted effect of over 60% in size
Tb PFK inh-2: T. brucei PFK enzyme inhibition, hit validation; shares compounds with Tb PFK inh-1; 1,100 tested, 41% active; purified T. brucei PFK, ADP-Glo luminescence, 45 min; Potency, µM (top dose mostly 57.5 µM), inactives show at the highest dose activity change, negative = inhibition, actives largely listed as inhibitors;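 also: plate controls were full PFK enzyme control for no effect and no enzyme control for full effect; nearly all actives have a fitted effect of over 60% in size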
* marks the source's active call; other numbers are inactive results; ? = inconclusive; . = no result given; ! = a repeat was not active; [ ] = another dose, or the depositor's remark. Unless noted, calls follow the shape of the dose curve; as a rule, active = well fitted curve in the direction sought with a large enough effect; inconclusive = small, poorly fitted or top-dose-only effect, or another doubt; inactive = no such curve, though single readings can be large; an effect the other way counts as inactive or inconclusive. Potency is read from the fitted curve at half-maximal effect.

SMILES	MBNL1 CUG block	Tb PFK inh-1	NPSR antagonist	GoLoco inh red	IMPase Li cell	Tb PFK KinaseGlo	Tb PFK inh-2
C[C@](N)(Cc1ccc(O)c(O)c1)C(=O)O	?	?	-31%	11%	0%	?	?
Cc1cccc(N2CCN(C(=O)c3ccc(CNc4c(N5CCC(C)CC5)c(=O)c4=O)cc3)CC2)c1C	-4%	6%	?	-6%	3%	.	.
CC1=C(O)C(=O)C=C2C1=CC=C1[C@]2(C)CC[C@@]2(C)C3C[C@](C)(C(=O)O)CC[C@@]3(C)CC[C@@]12C (some centres undefined)	.	.	.	-30%	31%	.	.
C=C1[C@@H](C)[C@H]2[C@H](Cc3ccccc3)NC(=O)[C@]23[C@H](OC(C)=O)/C=C/[C@](C)(O)C(=O)[C@@H](C)C/C=C/[C@H]3[C@@H]1O	.	.	.	3%	1%	.	.
COc1cc(/C=C/c2ccc3c([N+](=O)[O-])cccc3n2)ccc1OCC(=O)O	?	?	-2%	6%	.	-25%	?
Cc1nc2ccccc2c(=O)n1-c1ccc(-c2ccccc2)cc1	-3%	17%	.	.	.	.	.
CC1CC(=O)O1 (centres undefined)	.	.	.	-7%	-15%	.	.
Cc1cc(O)c(-c2cc(O)c(C)cc2O)cc1O	-4%	12µM*	?	0.32µM*!	39%	3µM*	8.5µM*
COc1ccccc1C(=O)Nc1ccc2c(c1)C(=O)NC2=O	54%	24µM*	.	.	.	19µM*	?
Clc1ccc(C(c2ccccc2Cl)C(Cl)(Cl)Cl)cc1 (centres undefined)	.	.	.	-22%	-2%	.	.
O=C(Nc1ccc(S(=O)(=O)NC2=NCCCCC2)cc1)c1ccc(Cl)c([N+](=O)[O-])c1	.	?	.	.	.	13µM*	?
Cc1nc(Cl)sc1C(=O)Nc1ccc2ccccc2c1	7%	2%	1%	12%	-1%	.	.
Cc1ccc(NC(=O)CN2C(=O)N/C(=C/c3cccn3-c3ccc(C(=O)O)cc3)C2=O)cc1	?	?	-4%	7%	5%	1.7µM*	?
Cc1cc(N(C)C)ccc1[N+](=O)[O-]	?	?	8%	-10%	-1%	?	30µM*
O=C(Nc1cccs1)Nc1ccc(Br)cc1F	.	?	-29%	-20%	-2%	?	?
Cc1ccc2nc(C)n(-c3ccc(F)cc3)c(=O)c2c1	-13%	4%	9%	-5%	0%	.	.
Cc1ccc(/C=C2/NC(=O)N(c3ccccc3)C2=O)o1	?	?	?	-31%	8%[38.3 µM]	?	?
O=C(COC(=O)Cc1c(Cl)cccc1Cl)Nc1ccc2[nH]c(=O)[nH]c2c1	.	?	.	.	.	?	?
c1cncc(CNCCc2ccc3c(c2)OCO3)c1	-1%	-2%	.	.	.	.	.
Cc1oc(=O)c(NC(=O)c2ccc(Cl)cc2)cc1C(=O)c1ccccc1	-11%	17µM*	?	18%	22%[38.3 µM]	5%	-8%
CC(C)(O)C1O[C@H]2CC[C@@]3(C)[C@@](O)(CC[C@H]4Cc5c([nH]c6ccccc56)[C@@]43C)C2=CC1=O (some centres undefined)	.	.	.	3%	20%	.	.
CCOc1cc(/C=C\[N+](=O)[O-])ccc1OCC(=O)N1CCOCC1	-4%	?	6%	-18%	19%	-34%	?
COc1ccc(N=C2SC(C(N)=O)CC(=O)N2Cc2ccc3c(c2)OCO3)cc1 (centres undefined)	.	?	4%	5%	.	1.7µM*	?
O=C(COC(=O)c1ccccc1O)Nc1cccc(S(=O)(=O)NC2=NCCCCC2)c1	-10%	13µM*	3%	-4%	.	?	?
N#CCCn1cc(C(=O)Nc2ccc([N+](=O)[O-])cc2)c(-c2ccccc2)n1	?	9%	0%	-3%	.	.	.
SMILES	MBNL1 CUG block	Tb PFK inh-1	NPSR antagonist	GoLoco inh red	IMPase Li cell	Tb PFK KinaseGlo	Tb PFK inh-2
Nc1c(C(=O)NCc2ccco2)c2nc3ccccc3nc2n1Cc1ccccc1	25%[11.5 µM]	8%	?	31%	3%	.	.
CCN1CCN(C(=S)c2ccc(O)cc2)CC1	-7%	13µM*	-12%	-6%	5%	6.7µM*	24µM*
O=C(O)CC1S/C(=N/N=C/c2ccc(-c3ccccc3[N+](=O)[O-])o2)NC1=O (centres undefined)	?	?	-5%[46.1 µM]	-22%	13%[38.3 µM]	-31%	?
O=c1c2cc(F)ccc2sn1-c1ccc(F)cc1	.	7.6µM*	.	.	.	?	?
CCc1cc(CNC(=O)c2ccc(OC3CCN(CCc4ccccc4)CC3)cc2)on1	-6%	15µM*	.	.	.	17µM*	21µM*
Oc1ccc(C2CNCc3sccc32)cc1O (centres undefined)	.	?	-3%[46.1 µM]	-7%	13%	?	?
O=C1/C(=C/c2ccc(O)c(O)c2)Oc2cc(O)ccc21	?	?	-8%	43%	.	-29%	?
Cc1ccc(C)c(-n2sc3ccc(F)cc3c2=O)c1	.	3µM*	.	.	.	19µM*	17µM*
CCOc1cccc(N2C(=O)/C(=C/c3ccco3)C(=O)NC2=S)c1	5%	?	.	.	.	?	?
CC(=O)N(C)Cc1ccc(C(=O)CCl)cc1	.	?	-1%	6%	21%	2.4µM*	3µM*
ClCC[N+]12CC[N+](CCCl)(CC1)C2 (tested in a mixture with another compound)	.	.	.	6%[14.2 µM]	-4%	.	.
C#CCO	.	.	.	-2%	-5%	.	.
CC(=O)Nc1ccc(S(=O)(=O)N(C)CCOCc2ccccc2)cc1	1%	-3%	17%[46.1 µM]	4%	36%[38.3 µM]	.	.
COC(=O)C(N)CCCN=C(N)N[N+](=O)[O-] (centres undefined)	.	.	3%[46.1 µM]	10%	9%	.	.
O=[N+]([O-])c1ccc(N2CCN(C(=S)c3cccc([N+](=O)[O-])c3)CC2)cc1	15%	19µM*	2%	13µM*	.	9.5µM*	24µM*
CCCN1CCc2cc(O)cc3c2C1Cc1ccc(O)c(O)c1-3 (centres undefined)	.	.	?	10%	17%	.	.
C=CCOC(C)=O	.	.	.	-21%	26%	.	.
CCCn1cc(CN2CCCC(C(=O)c3cccc(OC)c3)C2)c(C)n1 (centres undefined)	2%	-3%	-23%	13%	19%	.	.
CN1[C@@H]2CC[C@H]1CC(OC(c1ccc(F)cc1)c1ccc(F)cc1)C2 (some centres undefined)	.	.	.	6%	44%	.	.
COc1cc(/C=C(/C)[N+](=O)[O-])ccc1OCc1ccccc1Cl	-15%	2%	?	-16%	18%	.	.
CC/C(=N/Nc1cccc(Cl)c1)c1cnnc(SC)n1	3%	?	-6%	3%	9%	?	?
CC1C(=O)OC2O[C@]3(C)CC[C@H]4C(C)CCC1[C@]24OO3 (some centres undefined)	.	.	.	14%	6%	.	.
O=C1N[C@@]2(CN3CCC2CC3)C(=O)N1CN(Cc1ccccc1)c1ccccc1	.	.	.	-3%[14.2 µM]	-7%	.	.
Cc1noc(NS(=O)(=O)c2ccc(NC(=O)Cc3ccc([N+](=O)[O-])cc3)cc2)c1C	?	6µM*	.	.	.	3.4µM*	12µM*
